Screens (PubChem)
DT40 TDP1 CPT – qHTS for Inhibitors of human tyrosyl-DNA phosphodiesterase 1 (TDP1): qHTS in cells in presence of CPT. chicken DT40 Tdp1-/-;hTDP1 cells + 20 nM CPT, ATP luminescence, 48 h. Potency, µM (series often up to 46.2 µM), for inactives: at the highest dose activity change, negative = growth inhibition, actives largely listed as inhibitors. 420,000 tested, 12% active. AID 686979, 2013; also: potency is read from the fitted curve at half-maximal effect; nearly all actives have a fitted effect of over 55% in size
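Cell growth measured by CellTiter-Glo luminescence after a minimum 48 h, 37 C compound exposure with 20 nM CPT in Tdp1-knockout DT40 cells stably expressing hTDP1, seeded 400/well; qHTS titration format.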
HT1080 IDH1KD tx – qHTS for induction of synthetic lethality in tumor cells producing 2HG: qHTS for the HT-1080-IDH1KD cell line | HT-1080 IDH1 knockdown viability, ATP luminescence, 48 h | Potency, µM (doses to about 46.1 µM), without a hit: at the top dose activity, negative = toxicity, usual class: cytotoxic | 360,000 tested, 2% active | AID 686971, 2013;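 also: potency is read from the fitted curve at half-maximal effect; 0% = DMSO wells and -100% = cell-free medium wells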
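Using the IDH1-knockdown HT-1080 line run in the same batch and compound series as the NT line, viability after 48 h at 37 °C was determined by CellTiter-Glo luminescence and expressed as % activity.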
HT1080-NT tox – qHTS for induction of synthetic lethality in tumor cells producing 2HG: qHTS for the HT-1080-NT fibrosarcoma cell line. HT-1080-NT fibrosarcoma viability, CellTiter-Glo ATP luminescence, 48 h. Potency, µM (titrated, usually from 46.1 µM), for inactives: at the highest dose activity, negative = less viability, usual class: cytotoxic. 360,000 tested, 1.6% active. AID 686970, 2013;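 also: NT is the 2HG producing partner of a matched IDH1 knockdown line; potency is read from the fitted curve at half-maximal effect; 0% = DMSO-treated cells and -100% = media-only wells without cells; nearly all actives have a fitted effect of over 55% in size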
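Luminescent CellTiter-Glo readout after 48 hours of compound exposure at 37 degrees C defined viability of HT-1080-NT cells. Activity was normalized to DMSO wells and cell-free media wells; concentration-response curves were fitted and assigned curve classes.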
IL-1B inflam inh – qHTS for Inhibitors of Inflammasome Signaling: IL-1-beta AlphaLISA Primary Screen; 360,000 tested, 4.7% active; THP-1 LPS/ATP IL-1B secretion, AlphaLISA, 16 h; hits give low values; activity change, % at 57.5 µM; in the data active = activity change below about -50%; inconclusive = mostly about -30% to -49%
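THP-1 cells pretreated 1 hr with compounds (up to 57.5 uM final), then stimulated with LPS (250 ng/mL final) plus ATP (1.25 mM final); secreted IL-1B measured by AlphaLISA after 16 hr, decreased signal indicating inhibition.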
TDP1 cell noCPT – qHTS for Inhibitors of human tyrosyl-DNA phosphodiesterase 1 (TDP1): qHTS in cells in absence of CPT; DT40 Tdp1-/- hTDP1 cells, no CPT, ATP luminescence, 48 h; Potency, µM (titrated, usually from 46.2 µM), inactives show at the top dose activity change, negative = growth inhibition, actives largely listed as inhibitors; 420,000 tested, 15% active; also: potency is read from the fitted curve at half-maximal effect; nearly all actives have a fitted effect of over 55% in size
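A cellular qHTS used chicken DT40 cells lacking endogenous Tdp1 but carrying stably transfected human TDP1. Compounds were applied without camptothecin, and cell growth kinetics were judged by ATP-dependent luminescence after ≥48 hr.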
Starred values were filed as active, the others as inactive. Shown are actives, neighbours in structure and some others; about 19% of the full set was active somewhere. Unless noted, calls follow the shape of the dose curve; as a rule, active = well fitted curve in the direction sought with a large enough effect; inconclusive = small, poorly fitted or top-dose-only effect, or another doubt; inactive = no such curve, though single readings can be large; an effect the other way counts as inactive or inconclusive. Unless noted, % is scaled to controls: 0 for no effect and ±100 for the full control effect.

For COc1ccc(Cl)cc1NC(=O)CSc1cn(CC(=O)N2CCCCC2)c2ccccc12 the results were DT40 TDP1 CPT 21µM* and TDP1 cell noCPT 21µM*.
Cc1ccc(NC(=O)N2CCN(C)c3ncccc32)cc1C was read as DT40 TDP1 CPT 2% and TDP1 cell noCPT 3%.
`CC(C)C(OC(=O)c1nsc(Cl)c1Cl)C(=O)NCC1CCCO1` (stereo unspecified) gave DT40 TDP1 CPT 4%, HT1080 IDH1KD tx 13%, HT1080-NT tox -13%, IL-1B inflam inh 18 and TDP1 cell noCPT 40%.
O=C(Nc1ccc(C(=O)O)cc1)/C(=C\c1ccc([N+](=O)[O-])cc1)NC(=O)c1ccco1 was read as DT40 TDP1 CPT -25%, HT1080 IDH1KD tx 3%, HT1080-NT tox 9%, IL-1B inflam inh -5 and TDP1 cell noCPT -5%.
Screening CN(C)S(=O)(=O)c1ccc(NC(=O)COc2cccc3c2OC(C)(C)C3)cc1 returned DT40 TDP1 CPT 21µM*, HT1080 IDH1KD tx -2%, HT1080-NT tox 2%, IL-1B inflam inh -9 and TDP1 cell noCPT inconclusive.
CS(=O)(=O)N1CCN(c2ccc(NC(=O)C(c3ccccc3)c3ccccc3)cc2)CC1 was read as DT40 TDP1 CPT -20%, HT1080 IDH1KD tx -7%, HT1080-NT tox -6%, IL-1B inflam inh -15 and TDP1 cell noCPT inconclusive.
O=c1c2c3c(sc2n(CCN2CCCC2)c(=O)n1Cc1ccco1)CCCCC3 was read as DT40 TDP1 CPT 8.2µM*, HT1080 IDH1KD tx -3%, HT1080-NT tox 2%, IL-1B inflam inh inconclusive and TDP1 cell noCPT 12µM*.
CN1Cc2c(C(=O)OC(C)(C)C)ncn2-c2ccsc2C1=O was read as DT40 TDP1 CPT 0% and TDP1 cell noCPT -4%.
`COc1cccc(C(=O)N2c3nc(-c4ccco4)nn3C3(CCCCC3)[C@@H]3CCCC[C@@H]32)c1` gave DT40 TDP1 CPT inconclusive and TDP1 cell noCPT 16µM*.
`Cc1ccc2nc3c(nc2c1C)C(O)=C3O` gave DT40 TDP1 CPT 15µM*, HT1080 IDH1KD tx 16%, HT1080-NT tox 16% and TDP1 cell noCPT inconclusive.
CC(C)N(C(=S)NCc1ccccc1)c1ccccc1 was read as DT40 TDP1 CPT -1%, HT1080 IDH1KD tx -11%, HT1080-NT tox -12%, IL-1B inflam inh -50* and TDP1 cell noCPT -10%.
`COc1cc(Cl)c(NC(=O)c2cc3ccccn3n2)c(OC)c1` gave DT40 TDP1 CPT 16µM* and TDP1 cell noCPT 21µM*.
Screening COc1ccc(CCNC(=O)c2ccc3c(c2)NC(=O)CS3)cc1OC returned DT40 TDP1 CPT -29%, HT1080 IDH1KD tx 3%, HT1080-NT tox -1%, IL-1B inflam inh 16 and TDP1 cell noCPT -5%.
For C/C(=N\Nc1nc(C)c(C)s1)c1ccc([N+](=O)[O-])cc1 the results were DT40 TDP1 CPT inconclusive, HT1080 IDH1KD tx 16µM*, HT1080-NT tox 21µM*, IL-1B inflam inh -88* and TDP1 cell noCPT 21µM*.
For COc1ccc(C(O)P(=O)(OCCC(C)C)c2ccc(N(C)C)cc2)cc1 (stereo unspecified) the results were DT40 TDP1 CPT -29%, HT1080 IDH1KD tx -10%, HT1080-NT tox -6%, IL-1B inflam inh -21 and TDP1 cell noCPT -11%.
For COc1cccc(/C=N/Nc2cc(-n3nc(C)cc3-c3ccccc3)ncn2)c1O the results were DT40 TDP1 CPT 0.82µM*, HT1080 IDH1KD tx inconclusive, HT1080-NT tox inconclusive, IL-1B inflam inh 58 and TDP1 cell noCPT 0.65µM*.
For COc1cc(C#Cc2c(-c3cncn3C)n(C)c3ccc(-c4ccc5[nH]ccc5c4)cc23)cc(OC)c1 the results were DT40 TDP1 CPT inconclusive, HT1080 IDH1KD tx -2%, HT1080-NT tox 0%, IL-1B inflam inh -27 and TDP1 cell noCPT inconclusive.
`COc1ccc(CN(Cc2nc3ccccc3c(=O)[nH]2)C(=O)NC2CCCCC2)cc1` gave DT40 TDP1 CPT -16%, HT1080 IDH1KD tx -9%, HT1080-NT tox -10%, IL-1B inflam inh -58* and TDP1 cell noCPT -21%.
For CCOC(=O)C1=NNC(C(=O)c2ccc(Cl)cc2)C1c1ccccc1 (stereo unspecified) the results were DT40 TDP1 CPT -7%, HT1080 IDH1KD tx 7%, HT1080-NT tox 5%, IL-1B inflam inh -7 and TDP1 cell noCPT -10%.
Screening COc1cccc(NC(=O)Cn2c(=O)n(Cc3ccccc3)c(=O)c3c2c2cc(C)ccc2n3C)c1 returned DT40 TDP1 CPT inconclusive and TDP1 cell noCPT 3.7µM*.
For CN(C)c1ccc(CNC(=O)C2CCN(S(=O)(=O)c3cn(C)cn3)CC2)cc1 the results were DT40 TDP1 CPT 1% and TDP1 cell noCPT -23%.
N#Cc1c(Cl)nsc1NN was read as DT40 TDP1 CPT inconclusive, HT1080 IDH1KD tx inconclusive, HT1080-NT tox inconclusive, IL-1B inflam inh -64* and TDP1 cell noCPT inconclusive.
Screening CCN1CCCC1CNC(=O)c1cnn(-c2nccc(-c3ccccc3OC)n2)c1-c1ccco1 (stereo unspecified) returned DT40 TDP1 CPT inconclusive and TDP1 cell noCPT 7.3µM*.
`COc1cccc(CNC(=O)CCNS(=O)(=O)c2ccc(C)cc2)c1` gave DT40 TDP1 CPT -17%, HT1080 IDH1KD tx 11%, HT1080-NT tox -2%, IL-1B inflam inh -4 and TDP1 cell noCPT -23%.
For CCN(CC)C(=O)Cn1cc([N+](=O)[O-])cc1[N+](=O)[O-] the results were DT40 TDP1 CPT -10%, HT1080 IDH1KD tx 9%, HT1080-NT tox 5%, IL-1B inflam inh -7 and TDP1 cell noCPT -6%.
